Source: PubChem BioAssay
GLS inh: glutaminase GLS (human) inhibition; GLS enzymatic activity, qHTS titration; AID 624170; 0.21% of 410,000 active; Potency, µM (top dose mostly 45.5 µM), for the others: at the highest dose activity change, negative = inhibition, usual class: inhibitors; further: on the % scale 0 is the no-effect control and ±100 the full control effect
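Assay buffer: 45 mM KH2PO4 pH 8.2, 0.02% Tween-20. hKGA acts on L-glutamine (1 mM solution added); product glutamate is reported by an oxidase/peroxidase Amplex Red coupling, with fluorescence taken at baseline and 30 min.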
HP1b binding inh: inhibitors of HP1-beta chromodomain binding to methylated histone tails | P83916 | AlphaScreen HP1-beta / biotin-H3K9me3 peptide binding | Potency, µM (top dose mostly 114 µM), for the others: at the highest dose activity change, negative = inhibition, most hits filed as inhibitors | 0.56% of 390,000 active; further: nearly all actives have a fitted effect of over 70% in size
Target sequence (P83916 whole entry, looked up): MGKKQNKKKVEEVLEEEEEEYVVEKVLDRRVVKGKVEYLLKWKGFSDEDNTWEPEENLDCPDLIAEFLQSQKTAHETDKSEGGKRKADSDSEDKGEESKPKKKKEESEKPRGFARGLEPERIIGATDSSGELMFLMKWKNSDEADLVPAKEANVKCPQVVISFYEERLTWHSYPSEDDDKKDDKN
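Compound inhibition of the preformed complex between 50 nM HP1-beta and 50 nM biotinylated H3K9me3 peptide was read by AlphaScreen. Buffer was PBS pH 7.4 with 0.01% Tween-20. Incubations ran 30 min at room temperature, with 10 ug/mL donor/acceptor beads.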
G9a block: blocks human histone lysine methyltransferase G9a; G9a H3K9 monomethylation, AlphaScreen, 2 h; Potency, µM (titrated, usually from 102 µM), inactives show top-dose activity, negative = inhibition, usual class: inhibitors; 8.8% of 350,000 active; further: on the % scale 0 is the no-effect control and ±100 the full control effect; nearly all actives have a fitted effect of over 75% in size
Target sequence (Q96KQ7 913-1193 limits assumed): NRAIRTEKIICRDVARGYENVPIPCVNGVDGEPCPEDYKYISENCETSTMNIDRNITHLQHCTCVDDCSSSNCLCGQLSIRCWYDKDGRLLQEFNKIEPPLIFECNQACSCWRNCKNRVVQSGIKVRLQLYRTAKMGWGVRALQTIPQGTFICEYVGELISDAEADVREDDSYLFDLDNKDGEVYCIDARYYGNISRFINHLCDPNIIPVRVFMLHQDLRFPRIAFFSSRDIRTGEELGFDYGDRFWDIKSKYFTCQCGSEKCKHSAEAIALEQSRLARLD
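Using a bead-based AlphaScreen, monomethylated H3K9 product from 2 h room-temperature reactions (G9a 20 nM, peptide 500 nM, SAM 20 uM) was detected with 0.5 ug/mL rabbit anti-H3K9me1 antibody.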
BAZ2B block: inhibitors of human BAZ2B bromodomain | 4.4% of 360,000 active | AID 504333 | Potency, µM (doses to about 114 µM), for inactives: at the top dose activity change, negative = inhibition, usual class: inhibitors | AlphaScreen BAZ2B-H3K14Ac peptide displacement; further: on the % scale 0 is the no-effect control and ±100 the full control effect; nearly all actives have a fitted effect of over 60% in size
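Protein-peptide AlphaScreen: BAZ2B 50 nM, b-H3K14Ac 50 nM, 1x PBS pH 7.4 + 0.01% Tween-20. Preincubation 30 min RT; cpd 30 min RT (top 110 uM); beads 20 min RT, light-protected.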
JMJD2A Tudor: JMJD2A Tudor domain (human) inhibition | O75164 | AlphaScreen JMJD2A-Tudor / H3K4me3 peptide binding | Potency, µM (highest dose often 114 µM), without a hit: at the highest dose activity change, negative = inhibition, hits mostly inhibitors | 4.4% of 390,000 active | AID 504339; further: on the % scale 0 is the no-effect control and ±100 the full control effect; nearly all actives have a fitted effect of over 50% in size
An asterisk follows results filed as active; ? = inconclusive; . = no result shown; [ ] = dose if it differs, or a comment. Rows were chosen to be rich in hits. Some 10% of all compounds tested hit in one or more screens of this group. The call rests on the fitted dose curve; in most records, active means well fitted curve in the direction sought with a large enough effect; inconclusive means small, poorly fitted or top-dose-only effect, or another doubt; inactive means no such curve, though single readings can be large; an effect the other way counts as inactive or inconclusive. Potency means the concentration at half of the fitted maximal effect.

SMILES | GLS inh | HP1b binding inh | G9a block | BAZ2B block | JMJD2A Tudor
Cc1ccccc1NC(=O)Cn1c(=O)n(Cc2ccco2)c(=O)c2cccnc21 | -13% | 17% | 4%[59 µM] | 1% | -16%
Cn1c(=O)c(=O)n(C)c2cc(N3CCCCC3)c(NS(=O)(=O)c3ccc([N+](=O)[O-])cc3)cc21 | 4% | 39% | 32µM* | -37% | -31%
COCCCNC1=C(Cl)C(=O)c2ccccc2C1=O | 9% | ? | 40µM* | 35µM* | ?
CC(C)Oc1ccccc1C1C=C(C(=O)O)Nc2ncnn21 (stereo unspecified) | -3% | 4% | 14µM* | ? | -26%
Cc1cccc(-n2c(O)c(C=Nc3ccccc3-c3n[nH]c(=S)[nH]c3=O)c3ccccc3c2=O)n1 | 19% | 9% | 40µM* | -34% | ?
COc1ccc2c(CNCc3cccs3)c(C(=O)O)n(Cc3ccccc3C)c2c1 | -6% | 30% | -19%[59 µM] | -15% | -22%
COc1ccccc1CNC(=O)CN1N=C(c2ccccc2)CCC1=O | 1% | 44% | -3%[59 µM] | 4% | -6%
COC(=O)c1ccc(C2/C(=C(\O)c3ccc4c(c3)OCCO4)C(=O)C(=O)N2c2nnc(C)s2)cc1 (stereo unspecified) | 2% | 66% | 45µM* | -38% | -29%
Cc1nc(NC(=O)c2ccccc2)sc1-c1csc(Nc2ccc(C(=O)O)cc2)n1 | -1% | 40µM* | . | 10µM* | 22µM*
Cc1c(CCC(=O)N[C@@H](CC(C)C)C(=O)O)c(=O)oc2cc3oc4c(c3cc12)CCCC4 | -2% | 22% | -2% | -12% | -18%
Cc1ccc(C(=O)N2CCN(c3ccc(N4CCOCC4)nn3)CC2)cc1 | -2% | 20% | 24%[2.33 µM] | 9% | -18%
O=S1(=O)C[C@@H]2N=C(N/N=C/c3ccccc3)S[C@@H]2C1 | -6% | 3% | ? | -4% | -12%
Cc1ccc(N2C(S)=C(C#N)C(=O)NC2c2ccco2)cc1 (stereo unspecified) | -14% | 20% | 28µM* | -17% | -21%
COc1ccc(-c2cc3c(=O)n(CC(=O)Nc4cc(C)ccc4C)ccn3n2)cc1 | -1% | 29% | 9%[12.7 µM] | -12% | -11%
CC[C@@H](NC(=O)[C@H](Cc1ccccc1)NC(=O)CC[C@H]1O[C@@H](n2ccc(=O)[nH]c2=O)[C@H](O)[C@@H]1O)c1ccccc1 | 2% | . | . | . | .
CC1=C(/C=C/C(C)=C/C=C/C(C)=C\C(=O)O)C(C)(C)CCC1 | 2% | 28% | 12%[12.7 µM] | . | -29%
Cc1ccc(C)c(N2CCN(C(c3ccc(N(C)C)cc3)c3nnnn3C(C)(C)C)CC2)c1 (stereo unspecified) | 14% | -42% | 4.5µM* | -8% | ?
CC(C)(C)c1ccc(OCCNC(=S)Nc2ccccc2)cc1 | -13% | 27% | 57%[12.7 µM] | -11% | -16%
COc1ccc(Cl)cc1NC(=O)c1ocnc1C | 0% | 28% | 50µM* | -1% | -3%
CN1CCN(S(=O)(=O)c2ccc(NC(=S)NC(=O)c3ccc(Cl)cc3)cc2)CC1 | 10% | ? | 18µM* | 8% | ?
Cc1ccc(C2N(c3nccs3)C(=O)C3CCCN32)cc1 (stereo unspecified) | 0% | 14% | 13µM* | ? | 20µM*
COc1ccc(C(=O)Oc2cc(C)[nH]c(=O)c2[N+](=O)[O-])cc1 | -16% | 19% | -16% | -2% | -32%
COc1cccc(CN(Cc2cccnc2)S(=O)(=O)c2ccc(-n3cnnn3)c(C)c2)c1 | -12% | 12% | ? | 79µM* | 89µM*
CCCCN(C)S(=O)(=O)c1ccc(C(=O)Nc2nnc(CSC)o2)cc1 | 7% | 27% | . | ? | 79µM*
O=C(NC(=S)Nc1ccccc1C(=O)O)c1cncc(Br)c1 | -8% | ? | 2µM* | -7% | ?
CCN(CC)S(=O)(=O)c1cccc(C(=O)NCC2CCCO2)c1 (stereo unspecified) | -7% | 27% | 6% | ? | -8%
O=C(CSc1nnc(-c2ccccc2)n1-c1ccc(Cl)cc1)NC1CCS(=O)(=O)C1 (stereo unspecified) | 8% | 8% | 20%[59 µM] | -1% | -11%
O=C(NCc1cccc(Br)c1)c1ccc(-n2cnc3cccnc32)cc1 | -11% | 37% | -24%[59 µM] | -7% | -16%
CC(=O)NCCNC(=O)CCNC(=O)c1ccc(Cl)cc1 | 2% | 40% | -20%[59 µM] | 5% | -13%
